In PubChem BioAssay (EPA / NIEHS):
Inconclusive results are not listed. Activity calls are given as the source filed them. Rule for the calls: active = hit-call score of the fitted dose curve at least 0.9, where 1 is the maximum; inconclusive = response in the unintended direction; inactive = score below 0.9.

Key:
[1] = target: human Peripheral-type Benzodiazepine Receptor (PBR), TSPO (gene 706) (UniProt P30536); assay: NVS_MP_hPBR: NovaScreen (NVS) Membrane Protein Assay for human Peripheral-type Benzodiazepine Receptor (PBR) (AID 2283331);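 note: hits reduce radioligand binding relative to DMSO baseline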
Procedure, shortened: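 Scintillation counts of filter-bound radioligand served as read-out after 1 h chemical dosing of human colonic membrane preparations. Activity was scored as signal loss against DMSO; initial duplicates at 25 uM, confirmatory concentration series afterward.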

[2] = target: bovine Gamma-Aminobutyric Acid Type A Receptor BDZ, alpha 1 site (GABARa1), GABRA1 (gene 780973) (UniProt P08219); assay: NVS_LGIC_bGABARa1: NovaScreen (NVS) Ligand-Gated Ion Channel Assay for bovine Gamma-Aminobutyric Acid Type A Receptor BDZ, alpha 1 site (GABARa1) (AID 2283321)
Experimental: NVS_LGIC_bGABARa1 is a biochemical, single-readout assay that uses extracted gene-proteins from Bovine cortical membranes in a tissue-based cell-free assay. Measurements were taken 0.75 hour after chemical dosing in a 48-well plate.NVS_LGIC_bGABARa1 is one of one assay component(s) measured or calculated from the NVS_LGIC_bGABARa1 assay. It is designed to make measurements of radioligand binding, a form of binding reporter, as detected with scintillation counting signals by Filter-based radiodetection technology.Data from the assay component NVS_LGIC_bGABARa1 was analyzed into 1 assay endpoint. This assay endpoint, NVS_LGIC_bGABARa1, was analyzed in the positive analysis fitting direction relative to DMSO as the negative control and baseline of activity. Using a type of binding reporter, loss-of-signal activity can be used to understand changes in the binding as they relate to the gene GABRA1. Furthermore, this assay endpoint can be referred to as a primary readout, because the performed assay has only produced 1 assay endpoint. To generalize the intended target to other relatable targets, this assay endpoint is annotated to the ion channel intended target family, where the subfamily is ligand-gated ion channel.
Binding assays used specific radioligands (tritiated, iodinated) with non-radioactive competitive displacement ligands in agonist or antagonist protocols (as indicated) and various reference compounds and inhibitors to titrate specific binding to receptors and transporters. Most enzyme assays (CYPs, kinases, phosphatases, proteases, HDACs) used recombinant protein and specific substrates (fluorescence mostly, some colorimetric and radioactive) and inhibitors, followed by a biochemical separation of substrate and product. All assays for the biochemical HTS were initially run in duplicate at a single concentration (10 uM for CYP450 assays and 25 uM for all others). Assay-chemical combinations meeting a pre-defined threshold (e.g., 30% inhibition and other criteria defined below) were then run in singleton concentration-response format with maximum concentration of 20 uM for CYPs and 50 uM for all others. Each assay was run with positive and negative controls, and concurrent controls on every plate. The follow-up (secondary) screen tested active chemical-pairs in concentration series, as well as a few additional assays not tested in the primary screen, some selected negative inactives, and several cases re-run in the concentration series for confirmatory purposes.

[3] = target: bovine Gamma-Aminobutyric Acid Type A Receptor BDZ, alpha 5 site (GABARa5), GABRA5 (gene 523515) (UniProt Q08E50); assay: NVS_LGIC_bGABARa5: NovaScreen (NVS) Ligand-Gated Ion Channel Assay for bovine Gamma-Aminobutyric Acid Type A Receptor BDZ, alpha 5 site (GABARa5) (AID 2283323)
Experimental: NVS_LGIC_bGABARa5 is a biochemical, single-readout assay that uses extracted gene-proteins from Bovine hippocampal membranes in a tissue-based cell-free assay. Measurements were taken 1 hour after chemical dosing in a 48-well plate.NVS_LGIC_bGABARa5 is one of one assay component(s) measured or calculated from the NVS_LGIC_bGABARa5 assay. It is designed to make measurements of radioligand binding, a form of binding reporter, as detected with scintillation counting signals by Filter-based radiodetection technology.Data from the assay component NVS_LGIC_bGABARa5 was analyzed into 1 assay endpoint. This assay endpoint, NVS_LGIC_bGABARa5, was analyzed in the positive analysis fitting direction relative to DMSO as the negative control and baseline of activity. Using a type of binding reporter, loss-of-signal activity can be used to understand changes in the binding as they relate to the gene GABRA5. Furthermore, this assay endpoint can be referred to as a primary readout, because the performed assay has only produced 1 assay endpoint. To generalize the intended target to other relatable targets, this assay endpoint is annotated to the ion channel intended target family, where the subfamily is ligand-gated ion channel. […]

[4] = target: rat Thyrotropin Releasing Hormone Receptor (TRH), Trhr (gene 25570) (UniProt Q01717); assay: NVS_GPCR_rTRH: NovaScreen (NVS) G Protein-Coupled Receptor Assay for rat Thyrotropin Releasing Hormone Receptor (TRH) (AID 2283329);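 note: hit means lower bound tracer signal versus DMSO baseline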
Procedure, shortened: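 Cell-free radioligand binding on rat forebrain membranes; bound tracer measured by filter-based scintillation counting 4 hours after dosing. Loss of signal versus DMSO baseline indicates displacement; primary screen at 25 uM in duplicate, actives then run in concentration series.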

[5] = target: Sodium channel protein type 1 subunit alpha (Rattus norvegicus) (UniProt P04774); assay: NVS_IC_rNaCh_site2: NovaScreen (NVS) Ion Channel Assay for rat Sodium Channel, Site 2 (NaCh) (AID 2283322);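 note: hit means loss of radioligand binding signal relative to DMSO so AC50 marks displacement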
Procedure, shortened: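 Membranes: rat forebrain. Format: competitive radioligand displacement, filter separation, scintillation readout, 1 h exposure. Primary screen in duplicate at 25 uM; actives retested in concentration series.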

[6] = target: rat Gamma-Aminobutyric Acid Type A Receptor, Non-Selective (GABAR-NonSelective), Gabra1 (gene 29705) (UniProt P62813); assay: NVS_LGIC_rGABAR_NonSelective: NovaScreen (NVS) Ligand-Gated Ion Channel Assay for rat Gamma-Aminobutyric Acid Type A Receptor, Non-Selective (GABAR-NonSelective) (AID 2283326)
Procedure, shortened: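 Radioligand displacement on rat whole-brain extract, 1 h, filter scintillation readout; signal loss fitted versus DMSO. Primary screen in duplicate at 25 uM; hits (e.g. ≥30% inhibition) retested in concentration-response up to 50 uM.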

[7] = target: rat Oxytocin Receptor (OXT), Oxtr (gene 25342) (UniProt P70536); assay: NVS_GPCR_rOXT: NovaScreen (NVS) G Protein-Coupled Receptor Assay for rat Oxytocin Receptor (OXT) (AID 2283330)
Experimental: NVS_GPCR_rOXT is a biochemical, single-readout assay that uses extracted gene-proteins from Rat uterine membranes in a tissue-based cell-free assay. Measurements were taken 1 hour after chemical dosing in a 48-well plate.NVS_GPCR_rOXT is one of one assay component(s) measured or calculated from the NVS_GPCR_rOXT assay. It is designed to make measurements of radioligand binding, a form of binding reporter, as detected with scintillation counting signals by Filter-based radiodetection technology.Data from the assay component NVS_GPCR_rOXT was analyzed into 1 assay endpoint. This assay endpoint, NVS_GPCR_rOXT, was analyzed in the positive analysis fitting direction relative to DMSO as the negative control and baseline of activity. […] Furthermore, this assay endpoint can be referred to as a primary readout, because the performed assay has only produced 1 assay endpoint. […]
Binding assays used specific radioligands (tritiated, iodinated) with non-radioactive competitive displacement ligands in agonist or antagonist protocols (as indicated) and various reference compounds and inhibitors to titrate specific binding to receptors and transporters. Most enzyme assays (CYPs, kinases, phosphatases, proteases, HDACs) used recombinant protein and specific substrates (fluorescence mostly, some colorimetric and radioactive) and inhibitors, followed by a biochemical separation of substrate and product. […]

[8] = target: human Serotonin, 5-Hydroxytryptamine Receptor 3 (5HT3), HTR3A (gene 3359) (UniProt P46098); assay: NVS_LGIC_h5HT3: NovaScreen (NVS) Ligand-Gated Ion Channel Assay for human Serotonin, 5-Hydroxytryptamine Receptor 3 (5HT3) (AID 2283325)
Procedure, shortened: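 Radioligand displacement binding to human 5-HT3 from HEK293 membranes, read by filter-based scintillation counting after 1 h. Screen at 25 uM in duplicate; chemicals passing threshold were retested in concentration-response up to 50 uM.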

[9] = target: human Constitutive Androstane Receptor (CAR), NR1I3 (gene 9970) (UniProt Q14994); assay: NVS_NR_hCAR_Agonist: NovaScreen (NVS) Nuclear Receptor Binding Assay for human Constitutive Androstane Receptor Agonism (CAR) (AID 2283328)
Procedure, shortened: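 Cell-free TR-FRET binding readout with extracted human CAR protein, read 1 h after dosing. Gain of signal fitted against DMSO baseline. Single-concentration duplicates at 25 uM, then concentration-response up to 50 uM for actives.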

[10] = target: rat Glutamate, AMPA Site (AMPA), Gria1 (gene 50592) (UniProt P19490); assay: NVS_LGIC_rAMPA: NovaScreen (NVS) Ligand-Gated Ion Channel Assay for rat Glutamate, AMPA Site (AMPA) (AID 2283324)
Procedure, shortened: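 Rat forebrain membranes; radioligand binding read 1 h after dosing by filtration and scintillation counting. Duplicate single-point screen at 25 uM, then concentration-response to 50 uM for threshold hits (e.g. 30% inhibition); loss of signal vs DMSO.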

Chain of rat Gamma-Aminobutyric Acid Type A Receptor, Non-Selective (GABAR-NonSelective), Gabra1 (gene 29705) (P62813 whole entry, looked up): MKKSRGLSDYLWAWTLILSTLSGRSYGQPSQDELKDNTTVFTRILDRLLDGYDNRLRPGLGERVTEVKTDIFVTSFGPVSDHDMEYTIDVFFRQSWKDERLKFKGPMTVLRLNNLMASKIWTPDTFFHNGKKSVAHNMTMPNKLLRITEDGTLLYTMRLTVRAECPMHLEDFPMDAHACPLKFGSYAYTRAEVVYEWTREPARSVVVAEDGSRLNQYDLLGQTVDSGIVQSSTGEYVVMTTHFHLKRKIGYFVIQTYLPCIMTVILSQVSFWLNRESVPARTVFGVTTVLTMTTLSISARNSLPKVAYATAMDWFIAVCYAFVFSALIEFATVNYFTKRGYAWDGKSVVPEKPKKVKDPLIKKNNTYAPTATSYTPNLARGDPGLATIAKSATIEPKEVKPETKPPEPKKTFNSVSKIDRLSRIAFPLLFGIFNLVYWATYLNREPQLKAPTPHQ
Chain of human Serotonin, 5-Hydroxytryptamine Receptor 3 (5HT3), HTR3A (gene 3359) (P46098 whole entry, looked up): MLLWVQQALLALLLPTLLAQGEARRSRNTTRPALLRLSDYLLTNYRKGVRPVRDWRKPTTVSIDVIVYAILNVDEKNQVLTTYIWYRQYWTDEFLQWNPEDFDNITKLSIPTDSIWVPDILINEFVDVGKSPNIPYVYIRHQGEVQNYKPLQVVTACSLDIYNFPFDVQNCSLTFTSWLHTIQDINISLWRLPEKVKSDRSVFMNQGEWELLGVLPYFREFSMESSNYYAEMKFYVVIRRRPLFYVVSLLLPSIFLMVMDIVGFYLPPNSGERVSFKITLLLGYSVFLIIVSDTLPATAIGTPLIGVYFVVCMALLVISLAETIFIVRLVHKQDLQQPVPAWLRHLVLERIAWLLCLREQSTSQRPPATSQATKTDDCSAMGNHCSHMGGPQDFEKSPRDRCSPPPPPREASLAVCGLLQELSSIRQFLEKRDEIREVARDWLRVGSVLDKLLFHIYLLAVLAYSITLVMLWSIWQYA
Chain of human Constitutive Androstane Receptor (CAR), NR1I3 (gene 9970) (Q14994 whole entry, looked up): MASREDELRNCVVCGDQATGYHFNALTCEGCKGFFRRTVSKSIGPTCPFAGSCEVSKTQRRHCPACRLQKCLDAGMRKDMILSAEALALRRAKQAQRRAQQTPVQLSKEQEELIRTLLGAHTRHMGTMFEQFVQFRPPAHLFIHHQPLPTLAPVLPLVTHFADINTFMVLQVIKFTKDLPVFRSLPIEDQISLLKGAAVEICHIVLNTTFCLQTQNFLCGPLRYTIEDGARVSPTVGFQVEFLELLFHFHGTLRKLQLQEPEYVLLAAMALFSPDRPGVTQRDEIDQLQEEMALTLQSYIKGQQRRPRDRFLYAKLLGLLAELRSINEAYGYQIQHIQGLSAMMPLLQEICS
Chain of rat Glutamate, AMPA Site (AMPA), Gria1 (gene 50592) (P19490 whole entry, looked up): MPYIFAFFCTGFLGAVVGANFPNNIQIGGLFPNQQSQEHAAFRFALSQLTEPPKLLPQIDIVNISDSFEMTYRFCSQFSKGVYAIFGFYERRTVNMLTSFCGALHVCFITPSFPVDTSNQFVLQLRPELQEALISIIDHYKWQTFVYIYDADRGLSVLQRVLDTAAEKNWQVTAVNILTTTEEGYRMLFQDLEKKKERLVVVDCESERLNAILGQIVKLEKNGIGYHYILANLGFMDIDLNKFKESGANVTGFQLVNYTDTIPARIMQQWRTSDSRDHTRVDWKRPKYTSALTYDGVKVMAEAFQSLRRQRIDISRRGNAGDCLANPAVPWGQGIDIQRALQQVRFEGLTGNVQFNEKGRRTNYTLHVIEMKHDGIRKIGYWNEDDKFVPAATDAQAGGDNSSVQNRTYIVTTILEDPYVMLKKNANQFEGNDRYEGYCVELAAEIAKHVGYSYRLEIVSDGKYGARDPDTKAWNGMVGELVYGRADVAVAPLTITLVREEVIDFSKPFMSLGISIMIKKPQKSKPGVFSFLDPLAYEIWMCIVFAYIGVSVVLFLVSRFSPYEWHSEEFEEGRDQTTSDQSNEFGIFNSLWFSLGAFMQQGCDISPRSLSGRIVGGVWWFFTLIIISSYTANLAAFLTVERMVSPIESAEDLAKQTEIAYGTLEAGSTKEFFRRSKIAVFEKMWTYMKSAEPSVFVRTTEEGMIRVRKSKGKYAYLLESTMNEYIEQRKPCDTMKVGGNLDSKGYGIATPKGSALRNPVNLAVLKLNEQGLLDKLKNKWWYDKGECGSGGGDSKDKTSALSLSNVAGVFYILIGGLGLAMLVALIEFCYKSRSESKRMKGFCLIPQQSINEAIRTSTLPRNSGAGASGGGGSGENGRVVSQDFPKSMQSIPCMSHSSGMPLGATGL
Chain of bovine Gamma-Aminobutyric Acid Type A Receptor BDZ, alpha 1 site (GABARa1), GABRA1 (gene 780973) (P08219 whole entry, looked up): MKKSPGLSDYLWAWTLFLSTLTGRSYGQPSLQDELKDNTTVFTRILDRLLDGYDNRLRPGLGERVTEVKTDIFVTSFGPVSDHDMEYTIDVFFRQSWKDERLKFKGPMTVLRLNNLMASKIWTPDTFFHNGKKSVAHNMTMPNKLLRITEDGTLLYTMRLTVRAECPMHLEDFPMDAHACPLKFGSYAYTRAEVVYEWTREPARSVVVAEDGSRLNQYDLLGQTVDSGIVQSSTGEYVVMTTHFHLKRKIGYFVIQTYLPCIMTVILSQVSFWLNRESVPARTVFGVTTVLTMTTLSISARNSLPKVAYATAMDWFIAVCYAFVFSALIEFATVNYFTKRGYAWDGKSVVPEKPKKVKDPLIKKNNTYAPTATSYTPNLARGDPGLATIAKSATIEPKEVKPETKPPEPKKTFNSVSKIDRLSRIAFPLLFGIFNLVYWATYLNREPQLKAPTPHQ
Chain of human Peripheral-type Benzodiazepine Receptor (PBR), TSPO (gene 706) (P30536 whole entry, looked up): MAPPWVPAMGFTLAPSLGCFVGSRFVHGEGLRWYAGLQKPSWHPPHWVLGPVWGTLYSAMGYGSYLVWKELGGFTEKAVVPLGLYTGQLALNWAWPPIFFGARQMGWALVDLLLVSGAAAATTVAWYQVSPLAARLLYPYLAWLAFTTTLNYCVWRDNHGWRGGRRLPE
Chain of bovine Gamma-Aminobutyric Acid Type A Receptor BDZ, alpha 5 site (GABARa5), GABRA5 (gene 523515) (Q08E50 whole entry, looked up): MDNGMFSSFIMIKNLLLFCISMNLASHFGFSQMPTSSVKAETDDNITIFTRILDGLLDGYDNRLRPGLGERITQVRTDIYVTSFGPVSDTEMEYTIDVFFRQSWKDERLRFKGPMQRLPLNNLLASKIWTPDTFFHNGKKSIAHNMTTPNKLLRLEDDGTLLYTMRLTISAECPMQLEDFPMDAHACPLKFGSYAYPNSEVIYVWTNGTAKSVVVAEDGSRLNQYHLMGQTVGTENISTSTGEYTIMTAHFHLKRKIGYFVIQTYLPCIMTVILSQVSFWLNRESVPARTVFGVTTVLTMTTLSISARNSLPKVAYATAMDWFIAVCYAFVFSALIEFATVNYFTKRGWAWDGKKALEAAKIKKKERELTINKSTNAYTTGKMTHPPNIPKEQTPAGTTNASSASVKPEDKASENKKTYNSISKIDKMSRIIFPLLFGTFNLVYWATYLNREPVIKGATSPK
Chain of rat Thyrotropin Releasing Hormone Receptor (TRH), Trhr (gene 25570) (Q01717 whole entry, looked up): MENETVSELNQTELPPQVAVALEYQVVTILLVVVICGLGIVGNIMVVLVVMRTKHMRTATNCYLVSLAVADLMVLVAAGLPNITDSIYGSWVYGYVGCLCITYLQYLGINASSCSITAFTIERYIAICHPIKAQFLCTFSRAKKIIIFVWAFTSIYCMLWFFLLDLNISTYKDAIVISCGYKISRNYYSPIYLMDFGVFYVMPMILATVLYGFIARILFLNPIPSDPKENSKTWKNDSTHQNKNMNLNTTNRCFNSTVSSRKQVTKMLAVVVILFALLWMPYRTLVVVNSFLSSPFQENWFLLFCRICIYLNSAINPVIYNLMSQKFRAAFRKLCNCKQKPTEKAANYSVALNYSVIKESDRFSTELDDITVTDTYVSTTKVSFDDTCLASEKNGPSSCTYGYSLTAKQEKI
Chain of rat Oxytocin Receptor (OXT), Oxtr (gene 25342) (P70536 whole entry, looked up): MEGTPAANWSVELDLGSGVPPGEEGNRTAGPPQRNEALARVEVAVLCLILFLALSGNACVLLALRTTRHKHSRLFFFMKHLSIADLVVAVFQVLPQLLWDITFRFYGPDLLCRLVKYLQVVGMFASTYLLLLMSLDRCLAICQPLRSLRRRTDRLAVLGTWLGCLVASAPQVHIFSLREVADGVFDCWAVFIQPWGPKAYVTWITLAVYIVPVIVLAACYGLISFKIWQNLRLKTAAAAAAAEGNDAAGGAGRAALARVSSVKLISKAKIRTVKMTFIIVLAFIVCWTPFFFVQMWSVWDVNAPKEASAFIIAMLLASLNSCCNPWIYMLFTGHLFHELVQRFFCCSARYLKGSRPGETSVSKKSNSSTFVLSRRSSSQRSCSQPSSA

SMILES: CN(C)c1ccc(C(=O)c2ccc(N(C)C)cc2)cc1
- AC50 [1]: 10.2 µM (active)

SMILES: C[C@]12C=CC3=C4CCC(=O)C=C4CC[C@H]3[C@@H]1CC[C@@H]2O
- AC50 [2]: 20.5 µM (active)
- AC50 [3]: 40.7 µM (active)
- outcome [4]: inactive

SMILES: CCCCCCCCCCCCCN1CC(C)OC(C)C1 (stereo unspecified)
- outcome [5]: inactive

SMILES: CC(C)(O)c1cnn2c(-c3ccc(F)c(-c4c(F)cccc4C#N)c3)cnc2n1
- outcome [2]: inactive
- AC50 [3]: 0.00229 µM (active)
- outcome [6]: inactive

SMILES: O=C(O)C1C2CCC(O2)C1C(=O)O (stereo unspecified)
- AC50 [6]: 2.14 µM (active)

SMILES: O=C(N[C@H](c1ccccc1)[C@@H]1CN2CCC1CC2)c1c(Cl)ccc(C(F)(F)F)c1Cl
- AC50 [5]: 0.113 µM (active)
- AC50 [6]: 0.238 µM (active)
- outcome [7]: inactive
- outcome [1]: inactive

SMILES: ClCCOCCCl
- AC50 [8]: 1.38 µM (active)

SMILES: c1ccc(N=Nc2ccccc2)cc1
- outcome [8]: inactive

SMILES: CCCCCOC(=O)c1ccccc1C(=O)OCCCCC
- outcome [5]: inactive

SMILES: Cc1ccc(N=C=O)cc1N=C=O
- AC50 [1]: 4.24 µM (active)

SMILES: O=C(Nc1ccccc1)c1ccccc1I
- AC50 [1]: 1.46 µM (active)

SMILES: COP(=S)(OC)SCN1C(=O)c2ccccc2C1=O
- outcome [5]: inactive

SMILES: CC(C)COC(=O)c1ccccc1C(=O)OCC(C)C
- outcome [1]: inactive

SMILES: CCCSC(=O)N(CCC)CCC
- outcome [9]: inactive

SMILES: OCCCBr
- outcome [4]: inactive

SMILES: CCCCCCCCn1sccc1=O
- AC50 [5]: 31.5 µM (active)
- outcome [10]: inactive
- AC50 [1]: 1.24 µM (active)

SMILES: CCC(C)c1ccc(O)cc1 (stereo unspecified)
- outcome [6]: inactive

SMILES: Cc1ccc(N)c(N)c1
- outcome [2]: inactive

SMILES: c1ccc(NNc2ccccc2)cc1
- outcome [10]: inactive

SMILES: O=C(Oc1ccc(Br)cc1)N1CCN2CCC1CC2
- outcome [2]: inactive
- AC50 [5]: 8.18 µM (active)
- AC50 [8]: 12.5 µM (active)

SMILES: CC(C)(C)OOC(C)(C)CCC(C)(C)OOC(C)(C)C
- outcome [9]: inactive

SMILES: c1ccc2c(c1)-c1cccc3cccc-2c13
- outcome [9]: inactive

SMILES: CC(C)(C)C(O)(CCc1ccc(Cl)cc1)Cn1cncn1 (stereo unspecified)
- AC50 [5]: 25 µM (active)

SMILES: Cc1cccc(N)c1N
- outcome [8]: inactive

SMILES: Cc1cc(N=Nc2ccccc2C)ccc1N
- outcome [9]: inactive
- AC50 [1]: 36.2 µM (active)

SMILES: CC(C)N(Cc1ccccc1)C(=O)C(C)(C)C
- outcome [8]: inactive

SMILES: Nc1ccc(N=Nc2ccccc2)cc1
- AC50 [8]: 11.4 µM (active)
- outcome [6]: inactive
- outcome [9]: inactive

SMILES: CCOC(=O)[C@]1(c2ccccc2)Oc2ccccc2[C@@H]1N
- AC50 [5]: 2.3 µM (active)
- AC50 [6]: 1.08 µM (active)

SMILES: CCC[CH2][Sn]([Cl])([CH2]CCC)[CH2]CCC
- AC50 [5]: 17.7 µM (active)
- outcome [10]: inactive

SMILES: Brc1ccc(Oc2ccccc2)cc1
- outcome [8]: inactive
